This passage reports outcome and AC50 results from PubChem BioAssay (EPA / NIEHS).

Read-out in assay [1]: Tumor necrosis factor receptor superfamily member 6 (Homo sapiens) (UniProt P25445)
Kind of assay: LTEA_HepaRG_FAS: Life Technologies and Expression Analysis (LTEA) Assay for Fas cell surface death receptor (FAS) using HepaRG (AID 2283447). Particulars: mRNA level, 48 h; actives raise or lower the signal. The gist of the method: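 Differentiated human HepaRG cells, pre-cultured 48 h, were exposed in duplicate for 48 h to 8-point half-log concentrations (top 100 uM, 0.5% DMSO) in serum-free induction medium; FAS mRNA measured by qRT-PCR, normalized to ACTB/GAPDH/POLR2A, bidirectional fit versus DMSO.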

Read-out in assay [2]: Fatty acid synthase (Homo sapiens) (UniProt P49327)
Kind of assay: LTEA_HepaRG_FASN: Life Technologies and Expression Analysis (LTEA) Assay for Fatty Acid Synthase (FASN) using HepaRG (AID 2283448). Particulars: mRNA level, 48 h; actives raise or lower the signal. A digest of the protocol:
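HepaRG, 48 h exposure, 8-pt half-log series top 100 uM, 0.5% DMSO vehicle, duplicates. Readout: FASN transcript by Fluidigm qRT-PCR; housekeeping-normalized; bidirectional curve fit vs DMSO baseline.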

Read-out in assay [3]: Cyclin D2 (CCND2), CCND2 (gene 894)
The assay is described as follows: LTEA_HepaRG_CCND2: Life Technologies and Expression Analysis (LTEA) Assay for Cyclin D2 (CCND2) using HepaRG (AID 2283449).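 Note: CCND2 transcript measured by TaqMan qRT-PCR and normalised to three housekeeping genes.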 The note with it: mRNA level, 48 h; actives raise or lower the signal. A digest of the protocol: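 In this HepaRG study, an eight-point concentration series (max 100 uM, 0.5% DMSO) is applied for 48 h. CCND2 mRNA change is derived by qRT-PCR normalised to ACTB, GAPDH and POLR2A.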

Read-out in assay [4]: Cyclin Dependent Kinase Inhibitor 1A (CDKN1A), CDKN1A (gene 1026)
Kind of assay: LTEA_HepaRG_CDKN1A: Life Technologies and Expression Analysis (LTEA) Assay for Cyclin Dependent Kinase Inhibitor 1A (CDKN1A) using HepaRG (AID 2283450). Particulars: mRNA level, 48 h; actives raise or lower the signal. The gist of the method: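 Differentiated HepaRG cells in serum-free induction medium, exposed 48 h in duplicate to eight half-log concentrations up to 100 uM in 0.5% DMSO. mRNA measured by TaqMan qRT-PCR, normalized to ACTB, GAPDH, POLR2A; bidirectional fit versus DMSO.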

Read-out in assay [5]: Cyclin D1 (CCND1), CCND1 (gene 595)
The assay is described as follows: LTEA_HepaRG_CCND1: Life Technologies and Expression Analysis (LTEA) Assay for Cyclin D1 (CCND1) using HepaRG (AID 2283451). Particulars: mRNA level, 48 h; actives raise or lower the signal. The gist of the method:
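Differentiated HepaRG cells exposed 48 h in serum-free induction medium to eight half-log concentrations from 100 uM top, 0.5% DMSO, duplicates. CCND1 mRNA measured by Fluidigm TaqMan qRT-PCR, normalised to ACTB, GAPDH, POLR2A; bidirectional fit.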

Read-out in assay [6]: catalase (CAT), CAT (gene 847)
Kind of assay: LTEA_HepaRG_CAT: Life Technologies and Expression Analysis (LTEA) Assay for catalase (CAT) using HepaRG (AID 2283452). The note with it: mRNA level, 48 h; actives raise or lower the signal. The gist of the method:
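Differentiated HepaRG cells in serum-free induction medium were dosed 48 h in duplicate, eight half-log concentrations from 100 uM in 0.5% DMSO. Transcript measured by TaqMan qRT-PCR, normalised to ACTB/GAPDH/POLR2A, fitted bidirectionally against DMSO.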

Read-out in assay [7]: flavin-containing dimethylaniline monooxygenases 3 (FMO3), FMO3 (gene 2328)
The assay is described as follows: LTEA_HepaRG_FMO3: Life Technologies and Expression Analysis (LTEA) Assay for flavin-containing dimethylaniline monooxygenases 3 (FMO3) using HepaRG (AID 2283453). Particulars: mRNA level, 48 h; actives raise or lower the signal. The gist of the method: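 Eight-point concentration-response in serum-free HepaRG cultures (top 100 uM, 0.5% DMSO, 48 h). Read-out: FMO3 mRNA level normalized to three endogenous control genes, fitted bidirectionally versus vehicle.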

Read-out in assay [8]: Cytochrome P450 (CYP1A1), CYP1A1 (gene 1543)
Kind of assay: LTEA_HepaRG_CYP1A1: Life Technologies and Expression Analysis (LTEA) Assay for Cytochrome P450 (CYP1A1) using HepaRG (AID 2283454). Particulars: mRNA level, 48 h; actives raise or lower the signal. The gist of the method:
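Differentiated human HepaRG cells, after 48 h plating, exposed in duplicate for 48 h in serum-free induction medium to 8 half-log concentrations up to 100 uM in 0.5% DMSO. CYP1A1 mRNA by qRT-PCR, normalized to ACTB/GAPDH/POLR2A; bidirectional fit versus DMSO.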

Read-out in assay [9]: CFLAR gene, CFLAR (gene 8837)
Kind of assay: LTEA_HepaRG_CFLAR: Life Technologies and Expression Analysis (LTEA) Assay for CFLAR gene using HepaRG (AID 2283455). The note with it: mRNA level, 48 h; actives raise or lower the signal. A digest of the protocol: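 Gain- or loss-of-signal changes in CFLAR transcript were fitted bidirectionally relative to 0.5% DMSO. Cells (HepaRG, duplicate wells) were dosed for 48 h across eight half-log concentrations topping at 100 uM; quantitation by TaqMan qRT-PCR.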

Read-out in assay [10]: Forkhead box O1 (FOXO1), FOXO1 (gene 2308)
Kind of assay: LTEA_HepaRG_FOXO1: Life Technologies and Expression Analysis (LTEA) Assay for Forkhead box O1 (FOXO1) using HepaRG (AID 2283456). Particulars: mRNA level, 48 h; actives raise or lower the signal. The gist of the method: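 Using one lot of HepaRG hepatic cells kept in 0.5% DMSO, the team applied test chemicals in duplicate, half-log dilutions from 100 uM, for 48 h. Expression, normalised to ACTB/GAPDH/POLR2A, was compared with vehicle in either direction.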

Read-out in assay [11]: growth arrest and DNA damage 45 (GADD45A), GADD45A (gene 1647)
The assay is described as follows: LTEA_HepaRG_GADD45A: Life Technologies and Expression Analysis (LTEA) Assay for growth arrest and DNA damage 45 (GADD45A) using HepaRG (AID 2283458). Particulars: mRNA level, 48 h; actives raise or lower the signal. A digest of the protocol: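 HepaRG, 48 h exposure, 8 conc. (top 100 uM, half-log steps), 0.5% DMSO vehicle, duplicates. Read-out: qRT-PCR mRNA level, housekeeping-normalized (ACTB/GAPDH/POLR2A). Curves fit bidirectionally vs DMSO baseline.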

Read-out in assay [12]: Forkhead box O3 (FOXO3), FOXO3 (gene 2309)
Kind of assay: LTEA_HepaRG_FOXO3: Life Technologies and Expression Analysis (LTEA) Assay for Forkhead box O3 (FOXO3) using HepaRG (AID 2283459). The note with it: mRNA level, 48 h; actives raise or lower the signal. The gist of the method: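 Gene-expression endpoint: FOXO3 transcript level by qRT-PCR in HepaRG cultures treated 48 h with chemicals up to 100 uM (half-log, 0.5% DMSO vehicle).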

Read-out in assay [13]: ABC Transporter (ABCB1), ABCB1 (gene 5243)
The assay is described as follows: LTEA_HepaRG_ABCB1: Life Technologies and Expression Analysis (LTEA) Assay for ABC Transporter (ABCB1) using HepaRG (AID 2283460). The note with it: mRNA level, 48 h; actives raise or lower the signal. A digest of the protocol:
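Human liver HepaRG line treated 48 h with up to 100 uM compound (eight half-log points, 0.5% DMSO); ABCB1 mRNA change fitted bidirectionally against DMSO controls.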

Read-out in assay [14]: growth arrest and DNA damage 45 (GADD45B), GADD45B (gene 4616)
The assay is described as follows: LTEA_HepaRG_GADD45B: Life Technologies and Expression Analysis (LTEA) Assay for growth arrest and DNA damage 45 (GADD45B) using HepaRG (AID 2283461). The note with it: mRNA level, 48 h; actives raise or lower the signal. The gist of the method:
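Differentiated human HepaRG cells in serum-free induction medium exposed 48 h in duplicate to eight concentrations, top 100 uM, half-log steps, 0.5% DMSO. GADD45B mRNA by TaqMan qRT-PCR, normalized to ACTB, GAPDH, POLR2A; bidirectional fit versus DMSO.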

Read-out in assay [15]: ABC Transporter (ABCC3), ABCC3 (gene 8714)
Kind of assay: LTEA_HepaRG_ABCC3: Life Technologies and Expression Analysis (LTEA) Assay for ABC Transporter (ABCC3) using HepaRG (AID 2283462). The note with it: mRNA level, 48 h; actives raise or lower the signal. A digest of the protocol:
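Differentiated human HepaRG cells exposed 48 h in serum-free induction medium, 0.5% DMSO vehicle, 8-point half-log series to 100 uM in duplicate. ABCC3 mRNA by qRT-PCR, normalised to ACTB, GAPDH, POLR2A; bidirectional fit vs DMSO.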

Read-out in assay [16]: ABC Transporter (ABCB11), ABCB11 (gene 8647)
Kind of assay: LTEA_HepaRG_ABCB11: Life Technologies and Expression Analysis (LTEA) Assay for ABC Transporter (ABCB11) using HepaRG (AID 2283463). The note with it: mRNA level, 48 h; actives raise or lower the signal. The gist of the method:
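Using HepaRG cultures held in 0.5% DMSO, chemicals were tested at half-log dilutions from 100 uM for 48 h. Induction or suppression of ABCB11 mRNA, normalized to ACTB, GAPDH and POLR2A, was fitted bidirectionally against vehicle.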

Read-out in assay [17]: ABC Transporter (ABCC2), ABCC2 (gene 1244)
The assay is described as follows: LTEA_HepaRG_ABCC2: Life Technologies and Expression Analysis (LTEA) Assay for ABC Transporter (ABCC2) using HepaRG (AID 2283464). The note with it: mRNA level, 48 h; actives raise or lower the signal. A digest of the protocol: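 Differentiated HepaRG cells in serum-free induction medium exposed 48 h to eight half-log concentrations up to 100 uM, 0.5% DMSO, in duplicate. ABCC2 mRNA measured by qRT-PCR (TaqMan, Fluidigm), normalized to ACTB, GAPDH and POLR2A. Fitted in both directions against DMSO.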

Read-out in assay [18]: Broad substrate specificity ATP-binding cassette transporter ABCG2 (Homo sapiens) (UniProt Q9UNQ0)
The assay is described as follows: LTEA_HepaRG_ABCG2: Life Technologies and Expression Analysis (LTEA) Assay for ABC Transporter (ABCG2) using HepaRG (AID 2283465). The note with it: mRNA level, 48 h; actives raise or lower the signal. The gist of the method:
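Gene expression of ABCG2 in HepaRG liver cells is quantified by qRT-PCR following 48 h exposure across an eight-point series topping at 100 uM. Values come from bidirectional fitting relative to DMSO vehicle.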

Assay [19] is described as follows: CEETOX_H295R_PROG: CeeTox H295R High-throughput Steroidogenesis Assay for Progesterone (PROG) (AID 2283442).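 For AC50: human H295R adrenal cells primed with 10 µM forskolin before dosing.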 The note with it: actives raise or lower the signal. The gist of the method:
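H295R adrenal cells prestimulated 48 h with 10 uM forskolin, then exposed 48 h to test chemical in 0.1% DMSO. Progesterone in medium quantified by HPLC-MS/MS after MTBE extraction; viability checked by MTT in same wells.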

A short description of assay [20]: CEETOX_H295R_TESTO: CeeTox H295R High-throughput Steroidogenesis Assay for Testosterone (TESTO) (AID 2283457). Particulars: actives raise or lower the signal. The gist of the method:
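H295R adrenal cells, passage ≤10, exposed to chemicals for 48 h. Testosterone in medium measured by MTBE extraction and HPLC-MS/MS against a 7-point standard curve. Bidirectional fit versus DMSO; MTT viability checked in the same wells.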

Activity calls are given as the source filed them. Rule for the calls: active = hit-call score of the fitted dose curve at least 0.9, where 1 is the maximum; inactive = score below 0.9.

Chain of Fatty acid synthase (Homo sapiens) (P49327 whole entry, looked up): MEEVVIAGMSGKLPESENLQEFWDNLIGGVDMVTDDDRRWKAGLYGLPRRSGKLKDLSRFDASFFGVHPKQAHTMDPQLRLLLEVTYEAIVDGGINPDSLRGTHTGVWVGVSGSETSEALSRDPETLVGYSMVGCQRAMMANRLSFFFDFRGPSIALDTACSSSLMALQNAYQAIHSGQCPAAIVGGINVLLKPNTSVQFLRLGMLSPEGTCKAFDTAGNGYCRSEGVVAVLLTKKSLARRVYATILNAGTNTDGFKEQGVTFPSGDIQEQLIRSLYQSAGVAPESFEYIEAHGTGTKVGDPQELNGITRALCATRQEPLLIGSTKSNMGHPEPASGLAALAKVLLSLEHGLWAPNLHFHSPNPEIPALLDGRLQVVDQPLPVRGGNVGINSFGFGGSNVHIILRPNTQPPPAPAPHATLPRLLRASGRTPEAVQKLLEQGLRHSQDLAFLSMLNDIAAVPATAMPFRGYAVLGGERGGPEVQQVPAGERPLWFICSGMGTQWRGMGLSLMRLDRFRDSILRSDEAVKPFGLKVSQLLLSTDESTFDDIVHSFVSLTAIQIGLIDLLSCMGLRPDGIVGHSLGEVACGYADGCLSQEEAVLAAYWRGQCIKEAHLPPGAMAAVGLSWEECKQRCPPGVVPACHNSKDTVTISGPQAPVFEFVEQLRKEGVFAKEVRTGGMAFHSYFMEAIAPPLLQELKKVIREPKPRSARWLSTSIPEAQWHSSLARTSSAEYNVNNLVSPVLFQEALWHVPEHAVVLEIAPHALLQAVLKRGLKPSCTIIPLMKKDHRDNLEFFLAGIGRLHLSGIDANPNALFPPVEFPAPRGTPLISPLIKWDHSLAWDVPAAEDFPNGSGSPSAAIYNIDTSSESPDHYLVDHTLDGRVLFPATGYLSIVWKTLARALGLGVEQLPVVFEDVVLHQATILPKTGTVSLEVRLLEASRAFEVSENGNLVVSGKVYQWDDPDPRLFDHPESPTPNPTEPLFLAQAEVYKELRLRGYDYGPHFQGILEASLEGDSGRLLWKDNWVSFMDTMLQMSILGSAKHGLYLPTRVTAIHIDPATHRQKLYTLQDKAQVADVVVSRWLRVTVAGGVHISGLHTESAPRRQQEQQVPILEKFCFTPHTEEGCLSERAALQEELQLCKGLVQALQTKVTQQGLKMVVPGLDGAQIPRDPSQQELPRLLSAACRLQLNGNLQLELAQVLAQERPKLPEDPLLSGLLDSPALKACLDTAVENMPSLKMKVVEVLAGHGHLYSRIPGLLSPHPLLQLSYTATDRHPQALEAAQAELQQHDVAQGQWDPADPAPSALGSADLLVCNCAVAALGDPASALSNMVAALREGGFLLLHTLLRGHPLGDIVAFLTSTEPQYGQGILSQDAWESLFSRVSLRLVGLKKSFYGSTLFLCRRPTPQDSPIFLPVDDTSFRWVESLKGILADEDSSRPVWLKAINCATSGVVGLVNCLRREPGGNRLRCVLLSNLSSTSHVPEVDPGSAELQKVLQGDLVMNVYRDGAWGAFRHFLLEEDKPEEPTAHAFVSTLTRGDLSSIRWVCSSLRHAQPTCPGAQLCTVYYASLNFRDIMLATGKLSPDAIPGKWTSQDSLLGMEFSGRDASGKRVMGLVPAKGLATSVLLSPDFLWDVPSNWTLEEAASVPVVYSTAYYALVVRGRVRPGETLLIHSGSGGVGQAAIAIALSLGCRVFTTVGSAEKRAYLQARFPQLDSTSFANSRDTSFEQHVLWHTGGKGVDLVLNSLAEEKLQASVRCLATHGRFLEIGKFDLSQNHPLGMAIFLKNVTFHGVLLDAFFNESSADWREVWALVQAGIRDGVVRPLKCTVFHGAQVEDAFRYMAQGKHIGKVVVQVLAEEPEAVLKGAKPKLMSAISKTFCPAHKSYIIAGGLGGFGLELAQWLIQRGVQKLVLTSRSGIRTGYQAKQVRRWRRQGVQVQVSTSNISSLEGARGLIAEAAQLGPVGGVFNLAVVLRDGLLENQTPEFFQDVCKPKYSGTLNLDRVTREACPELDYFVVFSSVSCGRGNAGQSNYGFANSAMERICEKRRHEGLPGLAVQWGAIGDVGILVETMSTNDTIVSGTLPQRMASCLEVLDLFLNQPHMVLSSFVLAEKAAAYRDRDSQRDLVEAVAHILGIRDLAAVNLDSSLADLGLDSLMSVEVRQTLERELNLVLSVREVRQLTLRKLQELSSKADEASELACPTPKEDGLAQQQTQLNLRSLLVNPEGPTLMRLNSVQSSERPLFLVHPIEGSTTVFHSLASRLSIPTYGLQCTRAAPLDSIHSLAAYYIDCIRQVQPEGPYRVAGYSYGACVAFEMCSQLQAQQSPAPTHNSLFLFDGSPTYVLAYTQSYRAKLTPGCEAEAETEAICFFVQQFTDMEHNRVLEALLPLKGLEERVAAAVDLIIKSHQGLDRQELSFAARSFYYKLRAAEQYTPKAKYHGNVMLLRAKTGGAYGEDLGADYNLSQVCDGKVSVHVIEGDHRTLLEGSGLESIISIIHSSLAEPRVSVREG
Chain of Broad substrate specificity ATP-binding cassette transporter ABCG2 (Homo sapiens) (Q9UNQ0 whole entry, looked up): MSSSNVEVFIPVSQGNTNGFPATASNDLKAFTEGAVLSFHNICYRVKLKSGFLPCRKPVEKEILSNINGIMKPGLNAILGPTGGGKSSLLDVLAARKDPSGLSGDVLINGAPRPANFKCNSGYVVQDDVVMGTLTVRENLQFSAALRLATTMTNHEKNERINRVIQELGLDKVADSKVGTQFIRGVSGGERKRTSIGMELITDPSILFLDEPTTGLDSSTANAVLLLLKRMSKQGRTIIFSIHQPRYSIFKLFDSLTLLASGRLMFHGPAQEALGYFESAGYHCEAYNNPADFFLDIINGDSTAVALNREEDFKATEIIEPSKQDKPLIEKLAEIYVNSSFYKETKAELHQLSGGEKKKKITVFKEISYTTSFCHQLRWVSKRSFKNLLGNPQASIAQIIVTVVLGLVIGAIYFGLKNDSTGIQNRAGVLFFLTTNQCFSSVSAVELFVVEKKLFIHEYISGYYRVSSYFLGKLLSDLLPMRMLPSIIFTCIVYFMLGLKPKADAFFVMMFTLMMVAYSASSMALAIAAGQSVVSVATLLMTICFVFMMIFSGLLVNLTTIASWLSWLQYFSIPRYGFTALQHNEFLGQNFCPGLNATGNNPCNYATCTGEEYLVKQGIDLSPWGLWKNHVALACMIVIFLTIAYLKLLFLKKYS

As a reminder, the AC50 is the midpoint of the concentration-response curve, whichever way the signal moves. On to `Nc1ccc(C(=O)O)cc1`, for which the result in assay [1], in assay [2], in assay [3], in assay [4], in assay [5] and in [6] was inactive. The outcome in assay [7], in assay [9], in [10], in [11], in assay [12] and in assay [13] was inactive. Besides, the call in assay [14], in [15], in [16], in assay [17] and in [18] was inactive. Also, in [8], the AC50 was 77 µM (active).

For `C=CC(=O)OCCCCCCOC(=O)C=C`, the compound was called inactive in assay [19] and in assay [20].

For the compound `COc1ccc(-c2coc3cc(O)cc(O)c3c2=O)cc1`, the AC50 in assay [19] was 1.81 µM (active).

As for `C1CNCCN1`, the outcome in [1], in [2], in [3], in assay [4], in assay [5] and in assay [6] was inactive. In addition, the compound was classed as inactive in assay [7], in assay [9], in [10], in assay [11], in assay [12] and in assay [13]. Also, the outcome in [14], in [15], in assay [16], in [17] and in [18] was inactive. In addition, the AC50 in assay [8] is 73.1 µM (active).
